# Assay results taken from PubChem BioAssay (Tox21).
# Results filed as inconclusive are left out. Entries that show only a call come without a potency. Values without a mark were called inactive. Active and inactive are the calls of the source. The call rests on the fitted dose curve; in most records, active means well fitted cell-killing curve with a large enough effect in the repeat runs; inconclusive means weak or mixed curves, or effect the other way; inactive means flat fitted curve, though single readings scatter.
# Assay: qHTS RealTime-Glo MT Cell Viability Assay in HEK293 cells - 16 hour (AID 1224872); further: nearly all actives have a fitted effect of over 50% in size; on activity change, negative = cytotoxicity: top concentration of the series differs between compounds
# Conditions: RealTime-Glo luminescence; series mostly up to 76.8 µM
# Text: National Center for Advancing Translational Sciences [NCATS]
# NIH Chemical Genomics Center [NCGC]
# U.S. Environmental Protection Agency [EPA]
# National Institutes of Environmental Health Sciences [NIEHS]
# National Toxicology Program [NTP]
# U.S. Food and Drug Administration [FDA]
# Measure of cell viability is critical in the cell-base assay. Analysis of cell viability is necessary for the characterization of cell responses to cytotoxic drugs and environmental stress. A RealTime-Glo MT Cell Viability Assay to monitor cell viability in real time of continues cell culture during 40 hours of compound treatment was used to screen Tox21 10K library compounds in Hek293 cells. The RealTime-Glo MT Cell Viability Assay is a nonlytic, homogeneous, bioluminescent method to measure cell viability in real time using a simple, plate-based method. The assay involves adding NanoLuc luciferase and a cell-permeant prosubstrate to cells in culture. Viable cells reduce the proprietary prosubstrate to generate a substrate for NanoLuc luciferase. This substrate diffuses from cells into the surrounding culture medium, where it is rapidly used by the NanoLuc Enzyme to produce a luminescent signal. The signal correlates with the number of viable cells, making the assay well suited for cytotoxicity studies.
# Tox21 Assay Protocol Summary:
# The mixture of Hek293 cell suspension and reagents were dispensed at 600cells/6 ul/well in 1536-well tissue culture treated black solid bottom plates using a Multidrop dispenser. After the assay plates were incubated at a 37 C/5% CO2 incubator for 5 hours, 23 nL of compounds dissolved in DMSO, positive and negative controls was transferred to the assay plate by a pintool work station. The plates were incubated at 37 C for 40 hours. The luminescence intensity were measured at 0h, 8h, 16h, 24h, 32h and 40h time points using ViewLux plate reader during compound treatment.
# Potency means the concentration at half of the fitted maximal effect.
Compound,"activity change, negative = cytotoxicity",Potency
CCn1cc(C(=O)O)c(=O)c2cc(F)c(N3CCN(C)CC3)cc21,4.51% [at 15.8 µM],
C=CCOCC(O)CS(=O)(=O)O (stereo not given),,inactive
CCC(=O)/C=C/c1ccc(OC)cc1,,inactive
C#CC(O)C(CC)CCCC (stereo not given),,inactive
CC(C)c1cccc(C(C)C)c1N,,inactive
CC1=CC(C)C(C=O)C(C)C1 (stereo not given),,inactive
CCN1CCN(c2cc3c(cc2F)c(=O)c(C(=O)O)cn3C2CC2)CC1,,inactive
CO,,inactive
CCCOCC(C)OCC(C)O (stereo not given),,inactive
FC(F)(F)C(F)(F)C(F)(F)C(F)(F)C(F)(F)C(F)(F)C(F)(F)C(F)(F)C(F)(F)C(F)(F)F,-4.72% [at 6.97 µM],
CO[Si](CCCNCCC[Si](OC)(OC)OC)(OC)OC,,inactive
CCCCCCCCCCCCI,,inactive
NC(=O)c1ncn([C@@H]2O[C@H](CO)[C@@H](O)[C@H]2O)c1N,,inactive
CCCCCOC(=O)Nc1nc(=O)n([C@@H]2O[C@H](C)[C@@H](O)[C@H]2O)cc1F,,inactive
C[C@H]1O[C@@H](n2cc(F)c(=O)[nH]c2=O)[C@H](O)[C@@H]1O,,inactive
CN(C)N=Nc1ccccc1,,inactive
Cc1cc(C)cc(OCC2CNC(=O)O2)c1 (stereo not given),,inactive
CCO[Si](CCCN=C=O)(OCC)OCC,,inactive
C1=C\CC/C=C\CC/C=C\CC/1,,inactive
CC(C)(C)CC(C)(C)N,,inactive

Compound,"activity change, negative = cytotoxicity",Potency
CCn1c(=O)c2c(nc(/C=C/c3ccc(OC)c(OC)c3)n2C)n(CC)c1=O,,1.69 µM (active)
C=CC(=O)OCCCCCC,,inactive
O=C(O)C1CCC1,,inactive
OCCN1C[C@H](O)[C@@H](O)[C@H](O)[C@H]1CO,,inactive
CC12CCC(CC1=O)C2(C)C (stereo not given),,inactive
COc1cccc(OC)c1,,inactive
C=CCOc1nc(OCC=C)nc(OCC=C)n1,,inactive
CCc1cc(S(=O)(=O)O)c2cc(C(C)C)cccc1-2,,inactive
c1ccc(SCCSc2ccccc2)cc1,,inactive
CC(O)CN(CCCN(C)C)CCCN(C)C (stereo not given),,inactive
CSc1nc(NC2CC2)nc(NC(C)(C)C)n1,,24.5 µM (active)
Nc1cc(N)cc(C(=O)O)c1,,inactive
COc1ccc(N=[N+]([O-])c2ccc(OC)cc2)cc1,,inactive
CCCCC=O,,inactive
CN1[C@@H]2CC[C@H]1CC(NC(=O)n1c(=O)[nH]c3ccccc31)C2 (stereo not given in full),,inactive
CC(=O)OC(C)(C)C,,inactive
OCc1ccccn1,,inactive
OCC(CO)(CO)COCC(CO)(CO)CO,,inactive
CCCCCCCCN(C)CCCCCCCC,,inactive
OC/C=C/c1ccccc1,,inactive
